Pf growth 96h: Primary qHTS for delayed death inhibitors of the malarial parasite plastid, 96 hour incubation; P. falciparum luciferase reporter growth, 96 h; Potency, µM (series often up to 28.7 µM), without a hit: at the highest dose activity change, negative = inhibition, usual class: inhibitors; 6.9% of 320,000 active; AID 504834, 2011; note: potency is the fitted concentration of half-maximal effect; % is set by controls: 0 for no effect and ±100 for the full control effect
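P. falciparum expressing integrated firefly luciferase grown in erythrocytes (2% hematocrit, 0.05% parasitemia final) with compounds for 96 hours at 37 C, 5% CO2. Growth inhibition read as loss of luminescence after adding luciferase detection reagent.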
HCMV antiviral: qHTS Assay for inhibitors of the human cytomegalovirus (HCMV); AID 1259415, 2018; HFF cells, HCMV-luciferase reporter, 72 h; hits give low values; 4.5% of 410,000 active; activity change, negative = inhibition, % at 57.5 µM; in the data active = activity change below about -60%; inconclusive = no clear call, values can overlap the other calls; inactive = above about -39%; note: % is set by controls: 0 for no effect and ±100 for the full control effect
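After 16 h attachment at 37C, HFF cells received test compound and HCMV-luciferase (1 PFU/cell); reporter luminescence read 72 h later, data normalized against buffer-only and known inhibitor Salinomycin.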
Pf growth 48h: Primary qHTS for delayed death inhibitors of the malarial parasite plastid, 48 hour incubation; P. falciparum luciferase growth in erythrocytes, 48 h; Potency, µM (doses to about 28.7 µM), inactives show at the top dose activity change, negative = inhibition, actives largely listed as inhibitors; 5.9% of 310,000 active; AID 504832, 2011; note: potency is the fitted concentration of half-maximal effect; % is set by controls: 0 for no effect and ±100 for the full control effect
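Luciferase-expressing P. falciparum in infected erythrocytes (2% hematocrit, 0.1% parasitemia final) in RPMI 1640/0.5% Albumax were exposed to compound for 48 hours at 37 C, 5% CO2; growth read as luminescence.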
HCV inh: qHTS Assay for Inhibitors of Hepatitis C Virus (HCV); AID 651820, 2012; Potency, µM (titrated, usually from 41.8 µM), inactives show at the highest dose activity change, negative = inhibition, usual class: inhibitors; Huh7.5.1 HCVcc-Cre infection, luciferase reporter, 44 h; 3.4% of 340,000 active; note: potency is the fitted concentration of half-maximal effect; % is set by controls: 0 for no effect and ±100 for the full control effect
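Seed cells (1,000/well) for 4 h; treat with compound and infect with HCVcc-Cre, moi about 0.5. Incubate 44 h, then detect luciferase activity.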
Shiga inhibitor: A qHTS for Small Molecule Inhibitors of Shiga Toxin; Vero cells, Shiga toxin protein synthesis inhibition reporter; AID 2315, 2010; inhibition, % at 38.7 µM; 9.2% of 290,000 active; in the data active = inhibition mostly above about 28%, no sharp cut-off; inactive = mostly below about 43%; note: 0% is about no effect
Cycloheximide cs: Cycloheximide Counterscreen for Small Molecule Inhibitors of Shiga Toxin; cell reporter, cycloheximide protein synthesis inhibition counterscreen; max response, %; 12% of 300,000 active; AID 2314, 2010; in the data active = max response mostly above about 13%, no sharp cut-off; inactive = mostly below about 14%; note: read at 38.3 µM for the half of the compounds with a filed dose; 0% is about no effect
Active calls of the source: *; i = inactive; ? = inconclusive; / = not tested or not shown; + = active, no number; [ ] = another dose, or the depositor's remark. Only some compounds are listed: those with a hit (about 21% of all), similar ones and a draw of the others. Unless noted, calls come from the whole dose curve; as a rule, active = well fitted inhibition curve with a large enough effect; inconclusive = small, poorly fitted or top-dose-only effect, or another doubt; inactive = no such curve, though single readings can be large or run the other way.

SMILES	Pf growth 96h	HCMV antiviral	Pf growth 48h	HCV inh	Shiga inhibitor	Cycloheximide cs
CCCS(=O)(=O)c1nc(S(=O)(=O)c2ccc(C)cc2)c(N2CCC(C)CC2)s1	15µM*	?	?	-26%	-2	-3
CC(=O)Oc1ccc(-c2csc(Nc3ccc(Cl)cn3)n2)cc1	11%	-8	-4%	11µM*	39*	42*
COc1ccc2nc(SCC(=O)Nc3ccc4c(c3)OCCO4)[nH]c2c1	?	?	146%	12%	80*	57*
N#CCC(CNc1ncc(C(F)(F)F)cc1Cl)OC(=O)c1cccc([N+](=O)[O-])c1 (stereo not drawn)	4.7µM*	-17	13µM*	-10%	0	-1
COc1cc(C2Oc3ccccc3C=C2[N+](=O)[O-])cc(OC)c1OC (stereo not drawn)	?	-104*	?	?	-13	-9
CSc1ncccc1C(=O)OCC(=O)Nc1nc(C)c(Cl)cc1Cl	/	-13	/	-4%	/	/
Cc1ccc(CSc2nc3c(c(N(C)C)n2)CCCC3)cc1	?	-35	13µM*	?	5	6
COc1ccc(N2CCN(C(=O)CCS(=O)(=O)c3ccc(OC)cc3)CC2)cc1	26%	-33	-2%	-6%	6	-2
O=C(/C=C/c1ccccc1)Nn1cnc2ccccc2c1=O	?	70	35%	-6%	29	21*
COc1ccc(-c2cnc(SCC(=O)Nc3ccc4c(c3)OCO4)n2Cc2ccco2)cc1	/	-24	/	14µM*	25	14*
Cc1ccc(-c2cc(C(=O)Nc3ccccc3C(N)=O)c3ccccc3n2)o1	/	74	/	?	/	/
Cc1cccc(C(=O)Nc2ccc(C)c(OC(=O)c3cccc(C)c3)c2)c1	224%	/	156%	/	193*	56*
S=C1NC2(CCCC2)Nc2ccccc21	-19%	0	22%	4%	103*	38*
Cc1ccc(C)c(N2CCN(C(=O)CN3C(=O)c4ccccc4C3=O)CC2)c1	1%	0	1%	19%	-19	1
O=C(O)CCC(=O)Nc1cccc(-c2nc3ccccc3o2)c1	-23%	44	40%	26%	5	0
CCCOc1ccc(-c2cn3ccccc3n2)cc1[N+](=O)[O-]	491%	77	144%	?	+	134*
CC(C)(C)OC(=O)N1CCc2onc(-c3ccccc3F)c2C1=O	/	7	/	/	/	/
COc1ccc(-c2cc(C(=O)N3CCN(c4ncccn4)CC3)c3ccccc3n2)c(OC)c1	1.9µM*	17	?	?	18	-2
N/C(=N\OC(=O)C1CCCCC1)c1cccnc1	0%	33	14%	10%	22	15
COc1ccc(NC(=O)c2cc3c([nH]c2=O)CC(c2ccccc2)CC3=O)cc1 (stereo not drawn)	/	40	/	/	/	/
CCOC(=O)c1sc(NC(C)=O)c(C(=O)OCC)c1C	i	-20	7%	?	-19	0
COc1ccc(/C(O)=C/c2nc3ccc(C(=O)NCCc4cccc(C)c4)cc3[nH]c2=O)cc1OC	?	31	4.7µM*	?	-13	-1
O=C(Nc1ccccn1)c1ccc(S(=O)(=O)N2CCCCC2)cc1	107%	32	53%	-7%	/	/
N#C/C(=C\c1ccc(Sc2nc3ccccc3[nH]2)o1)c1ccccc1	-76%	-96*	/	10µM*	-5	1
NC(=O)CCC(=O)N1CCCC(C(=O)c2ccc(C(F)(F)F)cc2)C1 (stereo not drawn)	13µM*	-21	4%	-4%	-5	-2
SMILES	Pf growth 96h	HCMV antiviral	Pf growth 48h	HCV inh	Shiga inhibitor	Cycloheximide cs
CCCCc1nnc(NC(=O)Cc2ccc(S(=O)(=O)N3CCOCC3)s2)s1	?	0	10µM*	1%	/	/
CCc1ccc(C(=O)NNC(=O)c2ccc(OCC(=O)N3CCOCC3)c(OC)c2)cc1	0%	7	4%	-30%	/	/
CCCC(=O)n1nc(-c2ccco2)nc1SCc1ccccc1	45%	/	39%	-10%	+	43*
COc1ccc(-n2ncc3c(NCC(C)C)ncnc32)cc1	25%	120	108%	14µM*	19	15
CC(C)C(C)N(Cc1ccc(C(=O)O)cc1)C(=O)c1ccc2ccccc2n1 (stereo not drawn)	/	1	/	24%	/	/
O=[N+]([O-])c1ccc(COc2ncnc3ccccc23)cc1	-12%	6	-8%	-3%	-7	-3
CCCn1c(N)c(N(CCOC)C(=O)CSCC(=O)Nc2ccc(OC)cc2)c(=O)[nH]c1=O	-34%	1	2%	10%	/	/
O=C(CC1N=C2c3ccccc3N=C(SCc3ccccc3F)N2C1=O)NCc1ccc2c(c1)OCO2 (stereo not drawn)	/	23	/	/	/	/
CN(Cc1ccccc1)C(=O)CN1C(=O)c2ccccc2C1=O	2%	-7	30%	13%	/	-3
CC(C)c1ccccc1NC(=S)NCC1(N(C)C)CCCCC1	?	-20	?	?	-16	-1
Cc1nc2ccccc2c(=O)n1-c1ccc([N+](=O)[O-])cc1	15µM*	1	-7%	-1%	64*	42*
COc1ccc(-n2c(C)cc(C)c(C(C)=O)c2=S)cc1	12µM*	-6	15µM*	32%	-3	-3
Cc1ccc(NC(=O)Cn2cccc2)c(C)c1	13µM*	9	/	14%	-6	8
CC(=O)O[C@@H]1CC[C@@]2(C)[C@H](C1)[C@H](OC(C)=O)C[C@@H]1[C@@H]2C[C@H]2[C@@H]3CN4C[C@H](C)CC[C@H]4[C@H](C)[C@H]3CC[C@@]12O	/	/	/	/	-12	8
Cc1ccc(NC(=O)NCC2CCN(Cc3cccc(Cl)c3)CC2)c(Cl)c1	?	-66*	-54%	13µM*	-6	2
Nc1c(C(=O)O)cnc2c(-c3ccc(Cl)cc3)cnn12	i	72	124%	-7%	91	27*
CC1=N/C(=C/c2cc(Br)cc(Br)c2O)C(=O)O1	?	-16	11%	5%	-3	-2
Cc1ccc(NC2c3ncccc3C(=O)N2Cc2cccs2)cc1C (stereo not drawn)	?	-32	-22%	-11%	39	6
C[C@H](CO)N1C[C@H](C)[C@H](CN(C)C(=O)Nc2ccccc2)OCc2cnnn2CCCC1=O	/	-10	/	/	/	/
Cc1cccc(S(=O)Cc2ccc(C(=O)NC3CCCCCC3)o2)c1 (stereo not drawn)	/	11	/	/	/	/
